# Compound activity (PubChem)
# Sfp inh: Sfp phosphopantetheinyl transferase inhibition. Q9F4F7. Biochemical Sfp PPTase activity, qHTS. Potency, µM, for the others: largest response in the series, negative = inhibition, hits mostly inhibitors. 3.5% of 310,000 active. AID 1490;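 note: the enzyme is Sfp with the accession as filed and its product quenches rhodamine fluorescence; 0% = enzyme reaction without inhibitor and -100% = no enzyme wells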
#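 Sfp 15 nM + cpd, 15 min RT; start w/ rhodamine-CoA 5 uM, BHQ-2-YbbR 12.5 uM (final); 50 mM Hepes pH 7.6, 10 mM MgCl2, 0.01% NP-40, 0.01% BSA; read 525/598 nm at 0 and 30 min.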
# G9a inh: inhibitors of human histone lysine methyltransferase G9a; 8.8% of 350,000 active; Q96KQ7; G9a H3K9 monomethylation, AlphaScreen, 2 h; Potency, µM (doses to about 102 µM), without a hit: at the top dose activity, negative = inhibition, most hits filed as inhibitors; AID 504332; note: % is set by controls: 0 for no effect and ±100 for the full control effect; nearly all actives have a fitted effect of over 75% in size
# Target sequence (Q96KQ7 913-1193 limits assumed): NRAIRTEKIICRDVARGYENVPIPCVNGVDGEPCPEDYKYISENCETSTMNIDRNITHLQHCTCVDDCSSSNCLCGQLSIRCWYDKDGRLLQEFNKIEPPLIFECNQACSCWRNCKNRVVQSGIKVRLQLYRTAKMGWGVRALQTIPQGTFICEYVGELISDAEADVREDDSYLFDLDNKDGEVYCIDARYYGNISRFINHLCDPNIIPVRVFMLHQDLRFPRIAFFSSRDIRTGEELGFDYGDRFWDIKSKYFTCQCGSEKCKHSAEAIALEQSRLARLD
#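 Methyltransferase reactions run at room temperature for 2 h (20 nM enzyme, 500 nM biotin-H3K9 peptide, 20 uM SAM) after a 15 min compound preincubation; product detected by AlphaScreen beads and anti-H3K9me1 antibody.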
# 12-LOX inh: inhibitors of human 12S-lipoxygenase ALOX12; P18054; purified 12hLO, xylenol orange hydroperoxide absorbance; Potency, µM (highest dose often 108 µM), for inactives: top-dose activity change, negative = inhibition, hits mostly inhibitors; 1.1% of 580,000 active; AID 1671190; note: % is set by controls: 0 for no effect and ±100 for the full control effect
#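 Purified human 12hLO at 150 nM in 25 mM Hepes, 0.01% Triton X-100, pH 7.0, preincubated 15 min at room temperature with compound. Reaction started with 40 uM arachidonic acid, 30 min at room temperature. Hydroperoxide measured by Fe-xylenol orange, 573/405 nm absorbance ratio.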
# JMJD2A Tudor: JMJD2A Tudor domain (human) inhibition | AlphaScreen JMJD2A-Tudor / H3K4me3 peptide binding | O75164 | 4.4% of 390,000 active | Potency, µM (titrated, usually from 114 µM), without a hit: at the top dose activity change, negative = inhibition, usual class: inhibitors; note: % is set by controls: 0 for no effect and ±100 for the full control effect; nearly all actives have a fitted effect of over 50% in size
# BAZ2B block: blocks human BAZ2B. AlphaScreen BAZ2B-H3K14Ac peptide displacement. Potency, µM (top dose mostly 114 µM), without a hit: at the highest dose activity change, negative = inhibition, usual class: inhibitors. 4.4% of 360,000 active. AID 504333; note: % is set by controls: 0 for no effect and ±100 for the full control effect; nearly all actives have a fitted effect of over 60% in size
#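 Complex of BAZ2B and biotin-H3K14Ac (50 nM apiece) forms over 30 min at RT, then faces library compounds up to 110 uM for another 30 min; AlphaScreen beads added, 20 min dark incubation, luminescence read.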
# HP1b binding inh: blocks HP1-beta chromodomain binding to methylated histone tails; AlphaScreen HP1-beta / biotin-H3K9me3 peptide binding; Potency, µM (top dose mostly 114 µM), for inactives: at the highest dose activity change, negative = inhibition, most hits filed as inhibitors; 0.56% of 390,000 active; AID 540317; note: nearly all actives have a fitted effect of over 70% in size
# Target sequence (P83916 whole entry, looked up): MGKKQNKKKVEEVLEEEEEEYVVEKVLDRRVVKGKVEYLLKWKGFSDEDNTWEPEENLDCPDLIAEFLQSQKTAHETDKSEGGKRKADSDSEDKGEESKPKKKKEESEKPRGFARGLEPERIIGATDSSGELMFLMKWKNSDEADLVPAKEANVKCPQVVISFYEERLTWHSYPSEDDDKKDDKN
#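 HP1-beta protein (50 nM final) preincubated 30 min at room temperature with biotinylated H3(1-18)K9me3 peptide (50 nM) in PBS pH 7.4, 0.01% Tween-20, then compound added for 30 min. AlphaScreen streptavidin donor/nickel chelate acceptor beads (10 ug/mL final), 30 min dark, luminescence read.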
# Active calls of the source: *; ? = inconclusive; / = not tested or not shown; [ ] = remark or other dose. A selection: hits, their analogues and other compounds. The true share with any hit is near 8.7%. Calls come from the whole dose curve; as a rule, active = well fitted curve in the direction sought with a large enough effect; inconclusive = small, poorly fitted or top-dose-only effect, or another doubt; inactive = no such curve, though single readings can be large; an effect the other way counts as inactive or inconclusive. Potency is the fitted concentration of half-maximal effect.
SMILES,Sfp inh,G9a inh,12-LOX inh,JMJD2A Tudor,BAZ2B block,HP1b binding inh
O=C(Nn1c(O)c(C=C2N=c3ccccc3=N2)sc1=S)c1ccccc1,-15%,1.4µM*,0%,-34%,-29%,0%
COc1cccc(CN2CCN(Cc3cccc(Br)c3)CC2)c1OC,-28%,?,?,3.2µM*,20µM*,22µM*
CN(C)c1ccc(CNC(=O)c2ccc(NC(=O)N3CCCCc4ccccc43)cc2)cc1,/,?,-11%,35µM*,28µM*,9%
Cc1nc(CCN2C(=O)c3ccccc3C2=O)cs1,79µM*,?,-17%,-7%,-4%,-19%
O=C(NCC1CCCO1)c1cc(-c2ccco2)nc2ccccc12 (stereo unspecified),-20%,45µM*,?,-8%[11.4 µM],50µM*,?
CCN(CC)C(=O)C(=O)N/N=C(\C)CCc1ccccc1,/,/,11%,/,/,/
CC(=O)Nc1sc2c(c1C#N)CCN(Cc1ccccc1)C2,-14%,/,3%,-24%,-7%,38%
CC(=O)Nc1ccc(S(=O)(=O)N2CCN(Cc3cccs3)CC2)cc1,-18%,18µM*,?,-99%,35µM*,32µM*
Cc1ccc(CNC(=O)c2ccc(N3CCC4(CC3)CC(c3ccccc3)=NO4)c([N+](=O)[O-])c2)cc1,9%,71µM*,-7%,-35%,-31%,?
CC1=C/C(=C(\c2cc(C)c(O)c(Br)c2)c2ccccc2S(=O)(=O)O)C=C(Br)C1=O,45µM*,14µM*,?,?,20µM*,28µM*
NS(=O)(=O)c1ccc(NC(=O)CSc2nnc(NC3CC3)s2)cc1,/,45µM*,?,?,?,?
Cc1nn(C)c2ncc(NC(=O)CCc3ncc(-c4ccc(F)cc4F)o3)cc12,/,/,3%,/,/,/
Cc1cc(C)c2c(CC(=O)Nc3c(C)cccc3C)coc2c1,/,/,3%,/,/,/
Cc1cc([N+](=O)[O-])nn1CCCC(=O)Nc1cc(Oc2ccccc2)cc([N+](=O)[O-])c1,-2%,40µM*,-26%,?,?,1%
Cc1nnc(N2C(=O)C(O)=C(C(=O)c3ccco3)C2c2cccc3ccccc23)s1 (stereo unspecified),?,50µM*,?,-24%,-26%,0%
Cc1c(C(=O)NCc2cccc(Cl)c2)sc2nc3n(c(=O)c12)CCCC3,/,16µM*,0%,79µM*,18µM*,61%
CCCc1noc(-c2ccn3c(CNC(=O)c4ccc(F)c(Cl)c4)nnc3c2)n1,/,/,50µM*,/,/,/
CCOc1ccccc1NC(=O)N1CCC(Oc2ccccc2-c2nc(C)no2)C1 (stereo unspecified),/,/,11%,/,/,/
COc1ccccc1C(C)NCC(=O)NCc1ccc(C)cc1 (stereo unspecified),11%,-4%,9%,-7%,2%,7%
CCOc1cc(C2Nc3ccccc3C(=O)N2c2ccccc2)ccc1O (stereo unspecified),7%,20%,7%,-1%,-5%,18%
O=C(Nc1sc2c(c1C(=O)O)CCCC2)C(=O)N1CCOCC1,?,?,-6%,-28%,-31%,20%
C=CCc1c(C)nc(-c2ccccc2)nc1N/N=C(\C)c1ccccc1,45µM*,?,-9%,-28%,-33%,31%
Nc1ccccc1Sc1ccc(C(=O)c2ccccc2C(=O)O)cc1[N+](=O)[O-],?,20µM*,?,?,-35%,1%
O=C(C1CC(=O)N(c2ccccc2)C1)N1CCC(c2nc3ccccc3[nH]2)CC1 (stereo unspecified),/,45µM*,-17%,-14%,-2%,28%
CN(C)Cc1cn(C[C@H]2C[C@@H](NC(=O)c3nc4ccccc4s3)[C@H](O)[C@@H]2O)nn1,/,/,17%,/,/,/
O=CC(Cl)=C(Sc1ccc(Cl)cc1)Sc1ccc(Cl)cc1,/,/,-8%,/,/,/
O=C(N/N=C/c1ccnc2ccccc12)c1ccccc1O,4%,4%,-3%,100µM*,-14%,1%
N#Cc1ccc(OCCOC(=O)COc2ccc(Cl)cc2Br)cc1,/,/,1%,/,/,/
CCCCCOC(=O)c1[nH]c2c(c1C)C(=O)C(C(=O)OC)C(C)C2 (stereo unspecified),-15%,?,148%,14µM*,1%,-11%
